Experimental data: PubChem BioAssay (Tox21)
Inconclusive results are not listed. A call without a number means that no potency is given here. Calls of active or inactive are those of the source. Unless noted, the call rests on the fitted dose curve; in most records, active means well fitted curve in the direction sought with a large enough effect in the repeat runs; inconclusive means weak or mixed curves; inactive means no such curve, though single readings can be large; an effect the other way counts as inactive or inconclusive.

Assays:
[1] = qHTS assay for small molecules that induce genotoxicity in human embryonic kidney cells expressing luciferase-tagged ATAD5 - cell viability (AID 651634; calls by dose curve; further: nearly all actives have a fitted effect of over 25% in size)
Summary of the method: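 Cells (HEK293T, luciferase-tagged ATAD5) are seeded at 2,000 per well, dosed with compound or DMSO vehicle, and incubated 15.5 hr at 37C and 5% CO2. CellTiter-Fluor is added for 30 min before fluorescence is measured.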

[2] = qHTS assay for small molecule disruptors of the mitochondrial membrane potential - cell viability (AID 720634; calls by dose curve;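 further: human HepG2 liver cancer cells; series mostly up to about 83 µM; nearly all actives have a fitted effect of over 20% in size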)
Summary of the method: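 Cytotoxicity was measured by ATP quantitation in HepG2 wells that had first been treated with compound for 1 hr and stained with m-MPI dye; CellTiter-Glo incubation was 30 min at room temperature.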

[3] = qHTS assay to test for compound auto fluorescence at 590 nm (red) in HepG2 cells (AID 720674)
Summary of the method: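 Compound auto-fluorescence is scored relative to Rose Bengal sodium, measured at 540/590 nm in live HepG2 cultures after 1 hr compound contact (37 C, 5% CO2).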

[4] = qHTS assay to test for compound auto fluorescence at 535 nm (green) in HepG2 cells (AID 720675)
[5] = qHTS assay to test for compound auto fluorescence at 460 nm (blue) in HEK293 cells (AID 720678)
Summary of the method: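 Blue read-out at excitation 405 nm and emission 460 nm follows overnight compound exposure of HEK293 cells at 37C in 5% CO2. Activity is given as auto fluorescence equivalency to triamterene.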

[6] = qHTS assay to test for compound auto fluorescence at 590 nm (red) in HEK293 cells (AID 720679)
Summary of the method: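 Red channel, Ex/Em 540/590nm; signal expressed as equivalency to Rose Bengal sodium. HEK293, 2,000 cells/well, 10% dialyzed FBS; 23 nL compound pinned after 4-5 hr attachment; overnight 37C/5% CO2 before reading.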

[7] = qHTS assay for small molecules that induce genotoxicity in human embryonic kidney cells expressing luciferase-tagged ATAD5 (AID 651632); further: nearly all actives have a fitted effect of over 15% in size
Summary of the method: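 Cells were seeded at 2,000 per well, dosed with compound, and incubated 16 hr at 37C in 5% CO2. Luciferase activity was then quantified after a 30 min room-temperature incubation with Amplite.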

[8] = qHTS assay for small molecule disruptors of the mitochondrial membrane potential (AID 720635); further: potency means the concentration at half of the fitted maximal effect
Summary of the method: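 HepG2 cells (2,000/well) attached overnight at 37C, then took compound for 1 hr at 37C, 5% CO2. Mito-MPS dye was added for 30 min; fluorescence was read at 490/535 nm (monomers) and 540/590 nm (aggregates).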

[9] = qHTS assay for small molecule agonists of the p53 signaling pathway - cell viability (AID 651633; calls by dose curve;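 further: p53RE-bla HCT reporter cells with a stable beta-lactamase p53 reporter; series mostly up to about 83 µM; nearly all actives have a fitted effect of over 30% in size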)
Summary of the method: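 p53RE-bla cells, seeded at 4,000 per well and rested 5 h at 37 C/5% CO2, received compounds in DMSO for 16 h at 37 C. CellTiter-Glo was then added, and luminescence was read after 30 min at room temperature to gauge cytotoxicity.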

Structure (SMILES)	Potency [1]	Potency [2]	outcome [3]	Potency [4]	Potency [5]	outcome [6]	Potency [7]	Potency [8]	Potency [9]
O.O.O.O.O.O.O=S(=O)([O-])[O-].[Ni+2]	inactive	inactive	inactive	inactive	inactive	inactive	–	–	–
O.O.O.O.O.O.O.O=S(=O)([O-])[O-].[Co+2]	–	inactive	inactive	inactive	inactive	inactive	–	–	–
Clc1ccc(C(Cl)(Cl)Cl)cc1Cl	–	inactive	inactive	inactive	inactive	inactive	inactive	59.8 µM (active)	–
CCCCn1cc[n+](C)c1 (tested in a mixture with another compound)	inactive	inactive	–	inactive	inactive	inactive	–	inactive	–
[Cl-].[Cl-].[Cl-].[Yb+3]	inactive	–	inactive	inactive	inactive	inactive	–	–	–
CCCCn1cc[n+](C)c1.[Cl][Fe-]([Cl])([Cl])[Cl]	–	inactive	inactive	inactive	inactive	inactive	–	inactive	–
CCO/N=C(\CC)C1=C(O)CC(c2c(C)cc(C)cc2C)CC1=O (centres undefined)	inactive	inactive	inactive	inactive	inactive	inactive	–	12.2 µM (active)	inactive
O=[N+]([O-])c1ccc(CCl)cc1	inactive	inactive	inactive	inactive	inactive	inactive	–	inactive	inactive
CN(C)c1ccc(N)cc1	inactive	inactive	–	inactive	inactive	inactive	–	8.42 µM (active)	–
CC(=O)[O-].CC(=O)[O-].[Co+2]	inactive	–	inactive	inactive	inactive	inactive	–	–	inactive
O=[N+]([O-])[O-].[Tl+]	inactive	–	inactive	inactive	inactive	inactive	–	–	–
CC(Cc1ccc(O)cc1)NCC(O)c1cc(O)cc(O)c1 (centres undefined)	inactive	inactive	inactive	inactive	inactive	inactive	–	inactive	–
CC1CCCC1	–	inactive	–	–	–	–	–	–	–
[C-]1=CC=CC1.[Cl][Zr+2][Cl].c1cc[cH-]c1	inactive	inactive	inactive	inactive	–	inactive	–	–	inactive
S=C=NCCc1ccccc1	–	inactive	inactive	inactive	inactive	inactive	–	38.6 µM (active)	inactive
